Source: PubChem
SMN2 splice enh: qHTS Assay for Enhancers of SMN2 Splice Variant Expression. HEK293 SMN2-luciferase splicing reporter, luminescence, 30-36 h. Potency, µM (series often up to 46.1 µM), actives largely listed as activators. 210,000 tested, 2.8% active. AID 1458, 2008; further: nearly all actives have a fitted effect of over 55% in size
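qHTS luciferase splicing reporter: luminescence rises when SMN2 exon 7 is included in transfected HEK293 cells. Compound exposure lasted 30-36 h at 37C, with 4.5 mM final sodium butyrate as control, followed by a ONE-Glo read.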
NPC1 prom act: qHTS Assay for NPC1 Promoter Activators; 320,000 tested, 2.4% active; Huh7 NPC1 promoter luciferase reporter, 24 h; Potency, µM (top dose mostly 9.22 µM), most hits filed as activators; further: nearly all actives have a fitted effect of over 60% in size
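Readout is luciferase luminescence, reflecting NPC1 promoter activation in stably transfected Huh7 cells after 24 h compound exposure at 37 °C in reduced-serum medium with 10% FBS.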
FLuc modulator: qHTS profiling assay for firefly luciferase inhibitor/activator using purifed enzyme and Km concentrations of substrates (counterscreen for miR-21 project). 360,000 tested, 6.9% active. Potency, µM (top dose mostly 57.5 µM), usual class: inhibitors. purified FLuc, Km substrates, luminescence inhibition; further: nearly all actives have a fitted effect of over 55% in size
Target sequence (P08659 whole entry, looked up): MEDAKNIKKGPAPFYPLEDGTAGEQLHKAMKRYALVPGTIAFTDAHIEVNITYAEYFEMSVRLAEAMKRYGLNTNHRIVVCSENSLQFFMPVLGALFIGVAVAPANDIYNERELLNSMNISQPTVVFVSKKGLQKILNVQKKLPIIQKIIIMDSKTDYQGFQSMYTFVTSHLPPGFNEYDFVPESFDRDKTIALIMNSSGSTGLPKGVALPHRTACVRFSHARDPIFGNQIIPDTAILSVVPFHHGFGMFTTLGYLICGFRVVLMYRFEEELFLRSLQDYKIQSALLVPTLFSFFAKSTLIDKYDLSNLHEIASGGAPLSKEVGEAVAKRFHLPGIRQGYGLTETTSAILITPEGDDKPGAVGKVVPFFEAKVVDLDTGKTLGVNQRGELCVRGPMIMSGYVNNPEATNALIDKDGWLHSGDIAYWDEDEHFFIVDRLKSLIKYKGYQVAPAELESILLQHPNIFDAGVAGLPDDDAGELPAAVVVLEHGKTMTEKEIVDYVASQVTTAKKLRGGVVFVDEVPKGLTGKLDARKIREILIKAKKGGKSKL
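Biochemical qHTS of compounds, final roughly 60 µM downward over six points, against 10 nM purified firefly luciferase using Km concentrations of substrates (10 uM D-luciferin, 10 uM ATP) in Tris acetate pH 7.5 buffer; luminescence output.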
ELG1 genotox: qHTS screen for small molecules that induce genotoxicity in human embryonic kidney (HEK293T) cells expressing luciferase-tagged ELG1 | AID 504466, 2011 | HEK293T ELG1-luciferase reporter, luminescence, 16 h | 330,000 tested, 1.3% active | Potency, µM (titrated, usually from 46 µM), usual class: activators; further: nearly all actives have a fitted effect of over 60% in size
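Genotoxic stress is detected as increased luminescence from luciferase-tagged ELG1 in HEK293T cells, measured with ONE-Glo after a 16 hr treatment at 37 °C.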
Rab9 promoter act: qHTS Assay for Rab9 Promoter Activators; 320,000 tested, 2.8% active; Potency, µM (titrated, usually from 9.22 µM), usual class: activators; Huh7 Rab9 promoter-luciferase reporter, luminescence, 24 h; further: nearly all actives have a fitted effect of over 60% in size
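Huh7 cells stably carrying a Rab9 promoter-luciferase reporter, 1500 cells per well in OP-MEM I with 10% FBS, treated with compound 24 hours at 37C. Luciferase activity read by luminescence after 10 minutes with Amplite reagent.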
ELG1 DNA repair: qHTS screen for small molecules that inhibit ELG1-dependent DNA repair in human embryonic kidney (HEK293T) cells expressing luciferase-tagged ELG1 | Potency, µM (doses to about 46.1 µM), usual class: inhibitors | HEK293T ELG1-luciferase reporter, luminescence, 16 h; DNA damage induced by 5-fluorouridine | 330,000 tested, 2.3% active | AID 504467, 2011; further: nearly all actives have a fitted effect of over 55% in size
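HEK293T cells expressing luciferase-tagged ELG1 (2,000/well) received 5-Fluorouridine plus compound or DMSO for 16 hr at 37 °C. Luciferase was read by ONE-Glo luminescence after 30 min at room temperature.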
Hits are given with their value; 0 = inactive; ? = inconclusive; - = not tested or not shown; [ ] = dose if it differs, or a comment. An excerpt weighted towards active compounds, which were near 9.2% of everything screened. The call rests on the fitted dose curve; in most records, active means well fitted curve in the direction sought with a large enough effect; inconclusive means small, poorly fitted or top-dose-only effect, or another doubt; inactive means no such curve, though single readings can be large; an effect the other way counts as inactive or inconclusive.

SMILES | SMN2 splice enh | NPC1 prom act | FLuc modulator | ELG1 genotox | Rab9 promoter act | ELG1 DNA repair
O=C(NNC(=O)c1ccc2ccccc2c1O)c1cccs1 | - | 0 | 27µM | 0 | 0 | ?
CC(=O)Nc1ccc(S(=O)(=O)NCCSCc2c(Cl)cccc2Cl)cc1 | 0 | 0 | 0 | 0 | 0 | 23µM
COC(=O)C1CCN(S(=O)(=O)c2cc3c4c(c2)C(C)C(=O)N4CCC3)CC1 (stereo not given) | - | - | 0 | - | - | -
COc1cc(NC(=O)CN(C)S(=O)(=O)c2ccc3[nH]c4c(c3c2)CCCC4)cc(OC)c1OC | - | - | 0 | - | - | -
Cc1ccc([N+](=O)[O-])cc1S(=O)(=O)N(C)C | 0 | 0 | - | - | 0 | -
O=C(Nc1cccc(-c2nc3cccnc3s2)c1)c1cccnc1Cl | - | 0 | 17µM | 0 | 0 | ?
Cc1ccc(NCCC(=O)c2cccc([N+](=O)[O-])c2)c(C)c1 | 0 | 0 | 24µM | 0 | 0 | ?
CC(=O)[C@]1(O)CC[C@@H]2[C@H]3C[C@@H](C)C4=CC(=O)CC[C@@]4(C)C3[C@@H](O)C[C@]21C (stereo not given in full) | 0[9.22 µM] | - | - | - | - | -
CSCC[C@H](N)C(=O)N1CCC(C(=O)N[C@H](C)C(=O)NC(C)c2ccccc2)CC1 (stereo not given in full) | - | 0 | 0 | 0 | 0 | 0
CCOc1ccc(NC(=O)c2ccc(N3CC4CC(C3)c3cccc(=O)n3C4)c(NC(=O)CCN3CCOCC3)c2)cc1 (stereo not given) | - | 0 | 0 | 0 | 0 | 7.3µM
CCc1ccccc1NC(=O)Cn1c(=O)n(Cc2ccco2)c(=O)c2sc3ccccc3c21 | 0 | - | 0 | - | - | -
COc1ccc(OC)c(/C(C)=N/Nc2ccc(C(=O)O)cc2)c1 | - | 0 | 0 | ? | 0 | ?
COc1ccc(OCc2cc(C(=O)N(C)Cc3cc(C4CC4)n[nH]3)no2)c(Cl)c1 | - | 3.5µM | 12µM | ? | 2.8µM | ?
CCn1c(SCc2cccc(F)c2)nnc1-c1cccnc1 | - | 0 | 0 | 0 | 0 | 0
C=CCN(C(=O)C1CSC2(C)CCC(=O)N12)c1nc(-c2ccccc2)cs1 (stereo not given) | - | 0 | 0 | 18µM | 0 | ?
CCOc1ccc(C(=O)NC2CCN(C(=O)Nc3ccc(F)cc3)CC2)cc1 | - | 0 | 0 | 0 | 0 | 0
Cc1nn(-c2ccccc2)c2c1C(c1cccs1)C(C#N)=C(N)O2 (stereo not given) | 0 | 0 | 15µM | 0 | 0 | ?
Cc1ccc(NC(=O)c2ccc(OCC3CCCO3)cc2)cc1 (stereo not given) | 7.9µM | 2.2µM | 6µM | ? | 2.5µM | ?
CC(C)Oc1ccccc1C1Nc2ccccc2C(=O)N1c1ccc2c(c1)OCCO2 (stereo not given) | 7.94µM | 0.794µM | 13.5µM | ? | 1.12µM | ?
O=C(N/N=C/c1c[nH]c2ccccc12)c1cc(-c2cccc3ccccc23)n[nH]1 | 0 | 0 | 15µM | 0 | 0 | 0
CCCCC(C)(O)C/C=C/[C@H]1[C@H](O)CC(=O)[C@@H]1CCCCCCC(=O)O (stereo not given in full) | 0 | - | - | - | - | -
COC(=O)c1c(-c2cccs2)csc1NC(=O)c1ccc(C)cc1 | - | - | 5.4µM | - | - | -
CCn1c(=O)cc(SCC(=O)N2CCN(C3CCCCC3)CC2)c2ccccc21 | 10µM | 0 | 0 | 0 | 0 | ?
CCOC(=O)c1c(C)oc2nc(C)nc(NCc3cccc(OC)c3)c12 | - | - | 0 | - | - | -
CS(=O)(=O)N1CCc2cc(C(=O)Nc3ccc(Cl)cc3)ccc21 | - | ? | ? | 0 | ? | 0
SMILES | SMN2 splice enh | NPC1 prom act | FLuc modulator | ELG1 genotox | Rab9 promoter act | ELG1 DNA repair
Cc1ccc(-n2cc(CNCCCN3CCCC3=O)c(-c3ccc(F)cc3)n2)cc1 | - | 0 | ? | 0 | 0 | 0
CCOc1ccc(-n2nnnc2SCC(=O)c2ccccc2)cc1 | 0 | 0 | ? | 0 | 0 | 0
Cc1ccc2nc(-c3cccs3)oc(=O)c2c1 | 0 | 0 | 9.53µM | 0 | 0 | ?
Cc1ccc(NC(=O)c2sccc2C)nc1 | - | 0.891µM | 12µM | 2.91µM | 0.501µM | ?
COC(=O)[C@]1(Cc2ccccc2)N[C@H](CN(C)S(=O)(=O)c2ccc(C(C)(C)C)cc2)[C@@H]2C(=O)N(C)C(=O)[C@@H]21 | - | - | - | 0 | - | 0
Brc1cccc(-c2nnco2)c1 | 0 | 0 | 0 | 0 | 0 | 0
